Most compounds without a hit are left out; they make up all but 9.2% or so of the library.
ELG1 DNA repair: blocks ELG1-dependent DNA repair in HEK293T cells. HEK293T ELG1-luciferase reporter, luminescence, 16 h; DNA damage induced by 5-fluorouridine. Potency, µM (highest dose often 46.1 µM), actives largely listed as inhibitors. 330,000 compounds, 2.3% hits. AID 504467; further: nearly all actives have a fitted effect of over 55% in size
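Quantitative HTS, concentration-response format. 2,000 cells/well co-treated with 5-fluorouridine and compound, 16 hr in 5% CO2 at 37 °C; ONE-Glo luminescence read after 30 min.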
FLuc modulator: counter-screen for miR-21 project: firefly luciferase inhibitors or activators. P08659. purified FLuc, Km substrates, luminescence inhibition. Potency, µM (highest dose often 57.5 µM), most hits filed as inhibitors. 360,000 compounds, 6.9% hits. AID 588342; further: nearly all actives have a fitted effect of over 55% in size
Target sequence (P08659 whole entry, looked up): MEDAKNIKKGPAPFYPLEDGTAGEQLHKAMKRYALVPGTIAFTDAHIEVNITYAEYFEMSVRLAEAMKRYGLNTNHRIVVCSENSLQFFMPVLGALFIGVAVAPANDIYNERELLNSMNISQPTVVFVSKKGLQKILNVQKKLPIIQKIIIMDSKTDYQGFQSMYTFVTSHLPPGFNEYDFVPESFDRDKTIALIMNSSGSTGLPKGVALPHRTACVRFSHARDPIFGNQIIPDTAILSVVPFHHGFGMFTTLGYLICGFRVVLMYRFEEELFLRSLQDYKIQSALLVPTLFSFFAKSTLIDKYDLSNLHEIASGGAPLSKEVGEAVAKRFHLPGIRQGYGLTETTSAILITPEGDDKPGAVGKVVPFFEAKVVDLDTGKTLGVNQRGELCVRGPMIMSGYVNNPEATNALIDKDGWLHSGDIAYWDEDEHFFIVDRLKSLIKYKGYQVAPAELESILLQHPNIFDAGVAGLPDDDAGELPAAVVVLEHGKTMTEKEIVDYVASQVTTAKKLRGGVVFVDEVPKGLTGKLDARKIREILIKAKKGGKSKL
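Biochemical qHTS of compounds, final roughly 60 µM downward over six points, against 10 nM purified firefly luciferase using Km concentrations of substrates (10 uM D-luciferin, 10 uM ATP) in Tris acetate pH 7.5 buffer; luminescence output.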
Rab9 promoter act: activators of Rab9 promoter; Huh7 Rab9 promoter-luciferase reporter, luminescence, 24 h; Potency, µM (series often up to 9.22 µM), most hits filed as activators; 320,000 compounds, 2.8% hits; further: nearly all actives have a fitted effect of over 60% in size
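Huh7 cells stably carrying Rab9 promoter–luciferase reporter, plated 1500 cells/well, compound added after 2 h and incubated 24 h at 37 °C; luciferase luminescence then read after 10 min with detection reagent.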
SMN2 splice up: enhancers of SMN2 splice variant expression; 210,000 compounds, 2.8% hits; HEK293 SMN2-luciferase splicing reporter, luminescence, 30-36 h; Potency, µM (series often up to 46.1 µM), usual class: activators; further: nearly all actives have a fitted effect of over 55% in size
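HEK293 cells carry an SMN2 […]–luciferase reporter in which exon 7 inclusion puts luciferase in frame. Cells were plated 10-12 h before compound addition, then incubated 30-36 h at 37C. ONE-Glo luminescence was read; sodium butyrate at 4.5 mM final served as control.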
NPC1 prom act: NPC1 promoter activation; Huh7 NPC1 promoter luciferase reporter, 24 h; Potency, µM (series often up to 9.22 µM), hits mostly activators; 320,000 compounds, 2.4% hits; AID 485313; further: nearly all actives have a fitted effect of over 60% in size
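Readout is luciferase luminescence, reflecting NPC1 promoter activation in stably transfected Huh7 cells after 24 h compound exposure at 37 °C in reduced-serum medium with 10% FBS.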
ELG1 genotox: induces genotoxicity in HEK293T cells with luciferase-tagged ELG1. HEK293T ELG1-luciferase reporter, luminescence, 16 h. Potency, µM (doses to about 46 µM), hits mostly activators. 330,000 compounds, 1.3% hits; further: nearly all actives have a fitted effect of over 60% in size
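Genotoxicity was scored as increased ELG1-luciferase reporter signal, measured by ONE-Glo luminescence (30 min, room temperature). Compound or vehicle exposure of the HEK293T reporter cells lasted 16 hr at 37°C.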
A number is an active result; n = inactive; u = inconclusive; x = no result shown; ! = not confirmed by another sample; [ ] = another dose, or the depositor's remark. The call rests on the fitted dose curve; in most records, active means well fitted curve in the direction sought with a large enough effect; inconclusive means small, poorly fitted or top-dose-only effect, or another doubt; inactive means no such curve, though single readings can be large; an effect the other way counts as inactive or inconclusive.

SMILES	ELG1 DNA repair	FLuc modulator	Rab9 promoter act	SMN2 splice up	NPC1 prom act	ELG1 genotox
Cc1ccc(N2CC(NC(=O)Cc3cccs3)CC2=O)cc1C (stereo unspecified)	x	n	x	x	x	x
O=C(Nc1cccc(C(=O)O)c1)/C(=C\c1ccc2c(c1)OCO2)NC(=O)c1ccc(Br)o1	u	21µM	u	u	u	n
CCOC(=O)c1ccc(NC(=O)Nc2ccc3snnc3c2)cc1	x	n	x	n	x	x
O=C(N/N=C/c1c(Cl)cccc1Cl)c1ccc(F)cc1	n	u	n	n	n	n
C/C(=N\OCC(=O)OCC(=O)N(C)c1ccccc1)c1ccc2c(c1)OCO2	n	n	n	x	n	n
CCOc1c(OC(C)=O)ccc(/C=C/c2ccc3cccc(OC)c3n2)c1[N+](=O)[O-]	n	6µM	n	u	u	n
COCCN(Cc1ccccc1)C(=O)c1cccc(S(=O)(=O)N2CCN(c3ccccc3)CC2)c1	14.6µM	n	n	x	n	n
COc1cc(OC)cc(C(=O)Nc2ccc(S(=O)(=O)Nc3onc(C)c3C)cc2)c1	x	u	x	n	x	x
CCc1nc2ccc(C(=O)O)cc2nc1CC	u	24µM	u	n	u	u
COc1ccc(Cl)cc1NC(=O)CN(C)C(=O)c1sccc1-c1ccccc1	u	n	n	x	n	n
CC1Cc2ccccc2N1C(=O)CSc1nnc2n1C(C)(C)Cc1ccccc1-2 (stereo unspecified)	u	n	n	n	n	n
COCCNc1nc2c(c(=O)n(C)c(=O)n2C)n1Cc1c(F)cccc1Cl	x	n	x	n	x	x
COc1ccc(-c2c[n+](CC(=O)c3ccccc3)c3n2CCCCC3)cc1	15µM	n	n	x	n	n
O=C(NC(=S)Nc1ccc(CN2CCOCC2)cc1)c1cc2ccccc2o1	u	n	n	n	n	n
COc1ccc(-c2cc(C(F)(F)F)nc(SCC(=O)N3CCCCC3)n2)cc1	x	n	x	n	x	x
CC(=O)c1ccc(NC(=O)CSc2nc(N)c3cc4c(nc3n2)CCCC4)cc1	n	1.3µM	u	25µM	u	n
COc1cccc(C(=O)c2cn(CC(=O)Nc3cccc(C(F)(F)F)c3)c3nc(C)ccc3c2=O)c1	x	n	x	x	x	x
O=C(NC1CCCCC1)c1cc(Nc2cccc(C(F)(F)F)c2)nc2ccccc12	x	n	x	x	x	x
COC(=O)C1=C(C)N(CCc2cc(OC)c(OC)c(OC)c2)C(=O)N[C@H]1c1ccccc1	x	x	x	n[9.22 µM]	x	x
COc1ccc2cc(C(=O)NCc3ccccc3)c(=Nc3ccc(C(=O)O)cc3)oc2c1	u	n	n	n	n	n
COc1ccc(CN2C(=O)N(c3ccc(F)cc3)C(=O)C2CC(=O)Nc2ccccc2)cc1 (stereo unspecified)	x	n	x	n	x	x
O=c1c2c(nc3c(-c4ccc(Cl)cc4)c[nH]n13)CCC2	13µM	u	n	n	n	n
CCOC(=O)Cn1cc(C(=O)c2cccs2)c2ccccc21	n	u	n	0.14µM	n	n
CCn1c(C)nc2cc(C(=O)NNC(=S)Nc3ccccc3Cl)ccc21	u	17µM	u	u	u	u
CC(C)(C)Nc1nc2ccc([N+](=O)[O-])cc2o1	u	n	n	x	n	n
SMILES	ELG1 DNA repair	FLuc modulator	Rab9 promoter act	SMN2 splice up	NPC1 prom act	ELG1 genotox
CCc1ccc(NC(=O)C[n+]2cc(-c3ccc(C)cc3)n3c2CCC3)cc1	12µM	n	n	x	n	n
COc1ccc(Cl)cc1C(=O)Nc1nc(C)cc(C)n1	n	n	n	x	n	n
O=C(CCc1nnc2ccc(N3CCC4(CC3)OCCO4)nn12)N1CCCCC1	n	n	n	x	n	n
Cc1csc(SCC(=O)c2c(N)n(CC(C)C)c(=O)n(C)c2=O)n1	18.4µM	n	n	n	n	n
Cc1csc(=Nc2c(C)n(C)n(-c3ccccc3)c2=O)n1Cc1ccccc1	n	n	n	n	n	n
N/C(Cc1nc(-c2ccc(Br)cc2)cs1)=N\O	n	u	u	x	n	n
Cc1cc(C(=O)N/N=C/c2ccc([N+](=O)[O-])s2)n[nH]1	16µM	n	n	x	n	n
COc1ccc(C2NC(=O)NC(C)=C2C(=O)OC2CCC(C)CC2)cc1 (stereo unspecified)	u	n	n	x	n	n
Clc1cccc(-c2cc3nc4c(c(N5CCN(c6cnccn6)CC5)n3n2)CCCC4)c1	u	12µM	n	n	n	n
CCOCCCNC(=O)c1c[nH]c2ccc(S(=O)(=O)Nc3cccc(Cl)c3C)cc2c1=O	x	u	x	n	x	x
Clc1ccc(SCc2nc3ccccc3[nH]2)cc1	u	9.5µM	u	n	u	n
Clc1ccc(Sc2cnc3ccccc3n2)cc1	x	15.1µM	x	n	x	x
CC(=O)NCCc1nc2cc(NC(=O)c3ccc(F)cc3)ccc2n1C	u	21.3µM	2µM	x	3.55µM	u
CCCc1cc(C(=O)Nc2cccc(Cl)c2C)no1	u	24µM	u	x	u	18µM
Clc1ccc(-c2csc(N3CCCCCC3)n2)cc1	u	11µM	n	x	n	n
COCC(=O)n1nc(-c2ccccc2)nc1NCc1ccc(N(C)C)cc1	u	16.9µM	u	u	u	u
CC(C)(C)NC(=O)CSc1nc(-c2ccc(F)cc2)cs1	u	6.75µM	2µM	14.1µM	3.55µM	u
Clc1ccc2c(c1)[C@H]1OCC[C@H]1[C@@H](c1ccco1)N2	u	4.8µM	u	22µM	u	u
O=C(CN1C(=O)c2ccc(Br)cc2C1=O)NCC1CCCO1 (stereo unspecified)	u	n	n	x	n	n
Cc1ccc(C(=O)Oc2oc(-c3ccco3)nc2C=Nc2ccc(Cl)cc2)cc1	u	4.8µM	3.2µM	14µM	1.8µM	u
Cc1cccc(CCNC(=O)c2sc3nc4n(c(=O)c3c2C)CCCC4)c1	x	13µM	x	x	x	x
Cc1cc2cc3c(cc2nc1SCC(=O)N1CCCC1)OCCO3	u	n	n	x	n	n
O=C(NC(=S)Nc1ccc2c(c1)OCCO2)c1ccc(F)cc1Cl	u	13µM	n	13µM	n	u
Cc1ccc(/C=C/C(=O)N2CCC(c3nc4ccccc4o3)CC2)cc1	x	10.7µM	x	x	x	x
N#Cc1ccsc1NC(=O)c1cccc(-n2cnnn2)c1	n	u	n	x	n	n
C=CCN1C(=O)c2ccccc2NC1c1cc(Br)cs1 (stereo unspecified)	n	n	n	x	n	n
O=C(O)c1ccccc1C(=O)Nc1ccc(Oc2ccc3ccccc3c2)cc1	u	26.9µM	n	x	n	n
CCOc1ccc(NC(=O)NCc2ccc3c(c2)CCN3C(C)=O)cc1	x	n	x	x	x	x
O=C(CSc1ncnc2c1nnn2-c1ccc(F)cc1)NCc1ccco1	u	n	n	n	n	n
